The source of these data is PubChem BioAssay AID431 (Sanford-Burnham Center for Chemical Genomics, 2006).

About 1,100 (1.7%) of roughly 63,000 compounds were called active. The list comes from a sample in which actives are over-represented; it also holds similar structures and randomly drawn compounds. Potency and affinity values are given separately. Values without a mark were called inactive.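 How the source made its calls: active means compounds whose percent cytotoxicity in the single-dose primary screen, scaled between solvent and toxic-drug controls, exceeds 50; inactive means the rest.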

The nature of the test: viability loss of HPDE-C7K cells – cell-based, fluorescence, HTS, primary screen (AID 431).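 Further: 0% = DMSO solvent wells and 100% = doxorubicin-treated wells.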 The settings on record: HPDE-C7K KRASV12 cells, Alamar Blue viability, 48 h; at 10 µM; active compounds read high. On the technique in general: Resazurin is reduced to fluorescent resorufin, in cell work by metabolically active cells.
`C/C(N)=C(/C#N)C(=O)CSc1nc2cc(Cl)ccc2s1`: the cytotoxicity was 12%.

Turning to `COc1cccc(C=Nc2cc(C)on2)c1O`, the cytotoxicity was 7.3%. On to `Cc1cc(C)c(C#N)c(Nc2ccc3c(c2)OCCO3)n1`, for which the cytotoxicity is 11.2%. `Cc1ccc(-c2nc3ccccc3o2)cc1NC(=O)c1ccc2c(c1)OCO2`: the cytotoxicity is -8.2%.

With `Cc1nc(-c2c(-c3ccc(O)cc3O)noc2C(F)(F)F)cs1`, the cytotoxicity was 1.3%. `COc1ccc(C(=O)c2sc(NC(C)C)nc2N)cc1OC`: the cytotoxicity is -12.6%.

`c1ccc2c(c1)oc1c(N3CCN(Cc4ccc5c(c4)OCO5)CC3)ncnc12`: the cytotoxicity is 10.1%.

With `Cc1ccccc1N1CCN(C(=O)C2CCCCC2)CC1`, the cytotoxicity was -1%. Consider `COc1ccccc1CCC(=O)Nc1nc2ccccc2[nH]1`, for which the cytotoxicity is 3.7%. Turning to `Cc1c(NC(=O)c2ccc(=O)oc2)c(=O)n(-c2ccccc2)n1C`, the cytotoxicity is -10.4%. With `CCN(CC)CCCN1C(=O)c2oc3ccccc3c(=O)c2C1c1cccc(OC)c1OC` (stereo not given) the figure was -9.4%; with `COc1ccc(N2CCN(C(=O)CN3C(=O)C4CC=CCC4C3=O)CC2)cc1` (stereo not given), 0.2%; with `O=C(Nc1ccc(C(F)(F)F)cc1Cl)c1ccc(Cn2cc(Br)cn2)o1`, 124% (active). With `CC(=O)Nc1ccc(N(C(=O)c2cnccn2)C(C(=O)NC2CCCCC2)c2ccc(O)cc2)cc1` (stereo not given) the figure was -16.5%; with `COc1ccc2nc(SCC(N)=O)[nH]c2c1`, -17.7%; with `CC1(C)CC(=O)C2=C(C1)OC(=O)C2(NC(=O)c1cccs1)C(F)(F)F` (stereo not given), -9.1%. In the case of `Cc1cc(C(=O)CSc2nnc(-c3ccccc3)n2C)c(C)n1C`, the cytotoxicity was 16.6%.

With `CC(C)OC(=O)CSc1nnc(-c2cnccn2)n1C`, the cytotoxicity is -7.5%. Consider `CC1CCCCN1C(=O)CSc1nc(C2CC2)nc2c1cnn2-c1ccccc1` (stereo not given), for which the cytotoxicity is 1.1%. Take `CCSc1nnc(NC(=O)C(C)(C(F)(F)F)C(F)(F)F)s1`: the cytotoxicity is -1.2%. With `CCCCCCOC(=O)C(C#N)c1nc2ccccc2nc1N1CCN(C)CC1` (stereo not given) the figure was 70.2% (active). In the case of `CCOc1cc(N2CCOCC2)c(OCC)cc1NC(=O)COc1cccc2cccnc12`, the cytotoxicity is 51% (active). Consider `CN1CCN(S(=O)C23CC4CC(CC(C4)C2)C3)CC1` (stereo not given), for which the cytotoxicity is -18.9%. For `Nc1nc(-c2ccccc2Br)cs1`, the cytotoxicity was 15.5%. For `Cc1ccc(/C(C#N)=C\c2cn(C)c3ccccc23)cc1`, the cytotoxicity is 35.2%. `N#Cc1nc(-c2cccs2)oc1NCCc1ccccc1`: the cytotoxicity was 50.3% (active).

With `CC1(C)OC(=O)C2(Cc3ccccc3N3CCCCC32)C(=O)O1` (stereo not given), the cytotoxicity is -0.5%. Consider `COc1cc(C(=O)N2CCN(c3ccc(C)cc3C)CC2)cc(OC)c1OC`, for which the cytotoxicity was 28.6%. As to `CN1C(=O)c2ccccc2N(C)C1c1ccc2c(c1)OCO2` (stereo not given), the cytotoxicity is 6.7%. For the compound `Cc1cc(Nc2ccc3ccccc3c2)n2ncnc2n1`, the cytotoxicity is -8.1%. Take `CN(C1CCCCC1)S(=O)(=O)c1ccc(-n2cnnn2)cc1`: the cytotoxicity was -13.1%. For the compound `CC(C)c1ccc2oc(-c3cc(N)ccc3O)nc2c1`, the cytotoxicity was 51.5% (active). Regarding `CCOc1ccc(-c2nn3c(-c4ccc(F)cc4)nnc3s2)cc1`, the cytotoxicity was 9.9%.

In the case of `COc1cc(C2c3c(n[nH]c3C)C(=O)N2c2ccc(C)cc2)ccc1O` (stereo not given), the cytotoxicity is 58% (active). Regarding `CCc1nnc(NC(=O)CSc2nc3c(cc2C#N)CCC3)s1`, the cytotoxicity was 33.4%. Then `CCC(=O)NC1(C(F)(F)F)C(=O)Nc2c1c(=O)n(C)c(=O)n2C` (stereo not given), with -2.3%; and `CC(=O)C1=C(C)NC(C)=C(C(C)=O)C1c1ccc(-c2ccccc2Cl)o1`, with -13%. For the compound `COc1cc(S(=O)(=O)n2nnc3ccccc32)c(OC)cc1Cl`, the cytotoxicity is 59.1% (active). Then `CCCCCc1cc(O)c2c(C)cc(=O)oc2c1`, with 39.2%; and `CC(C)CCNc1ncnc2c1nnn2Cc1ccccc1Cl`, with -8.2%. Take `CCOC(=O)c1[nH]c2ccc(F)cc2c1NC(=O)C(C)N1CCc2cc(OC)c(OC)cc2C1` (stereo not given): the cytotoxicity is 53.6% (active). Regarding `O=C(NCc1ccc2c(c1)OCO2)c1cc2n(n1)C(C(F)(F)F)CC(c1ccc3c(c1)OCO3)N2` (stereo not given), the cytotoxicity was 21.6%. Regarding `CCCC(=O)c1cc(F)c(N2CCN(C(=O)OCC)CC2)cc1C`, the cytotoxicity is -0.7%. Turning to `CCOC(=O)c1c(N)sn(-c2ccccc2)c1=S`, the cytotoxicity was 13.3%.

With `CC(=O)N(CCc1ccccc1C)Cc1cc2cc3c(cc2[nH]c1=O)OCO3`, the cytotoxicity is 53.3% (active). Consider `Cc1ccc2c(c1)N(CCC(=O)NCc1ccc3c(c1)OCO3)C(=O)CO2`, for which the cytotoxicity is -4.5%. Turning to `CCOC(=O)/C=C1\SCC(=O)N1Cc1nnc(-c2ccccc2Br)o1`, the cytotoxicity is -23.5%. As to `c1ccc(Cn2nnnc2CN2CCCC2)cc1`, the cytotoxicity was -11%. For the compound `Cc1ccc(C2CC(=O)NC(SCc3ccccc3)=C2C#N)o1` (stereo not given), the cytotoxicity is 9%. On to `CC(C)(O)c1cc(=O)sc2nc3ccccc3n12`, for which the cytotoxicity was -10.2%. Turning to `O=C(CSc1nc2cc(Cl)ccc2s1)NC(=O)NCc1ccco1`, the cytotoxicity is -8.3%. With `CCOc1nc(-c2ccccc2)ccc1-c1noc(-c2ccc(OC)c(OC)c2)n1` the figure was 20.5%; with `COC(=O)CSc1nnc(SCc2ccccc2)s1`, -19.9%; with `c1cncc(C(c2nnnn2C2CCCC2)N2CCCC2)c1` (stereo not given), 6%.

Consider `COC(=O)/C=C1\NCCSC1=O`, for which the cytotoxicity was 35.9%. With `CCOC(=O)c1sc2nc(CSc3nc4ccccc4n3CC)[nH]c(=O)c2c1C`, the cytotoxicity is -11.3%. In the case of `CCCc1cc(C(=O)Cc2ccc(F)cc2)c(O)cc1O`, the cytotoxicity was 80.9% (active). For the compound `O=C(Nc1ccccc1-c1nc2ccccc2s1)c1ccco1`, the cytotoxicity was 7.5%. With `CCc1nnc(NC(=O)CSc2nnc(-c3ccoc3C)n2-c2ccc(C)cc2)s1` the figure was -6.5%; with `Cc1cccc(Nc2nc(N)nc(CN3CCN(c4ccccc4)CC3)n2)c1`, -21.7%; with `Cc1c(NC(=O)COC(=O)C2CC3C=CC2C3)c(=O)n(-c2ccccc2)n1C` (stereo not given), -2.3%. For `N#C/C(=C\c1ccco1)Sc1nc2ccccc2s1`, the cytotoxicity was 43.6%.

Consider `O=C(O)c1ccc2c3c(ncnc13)-c1ccccc1C2=O`, for which the cytotoxicity was 75.9% (active). Regarding `Cc1cc(-c2ccco2)n2c(nc3ccccc32)c1C#N`, the cytotoxicity was 18.2%. As to `CCN(CC)c1ccc(-c2nn3c(-c4cccnc4)nnc3s2)cc1`, the cytotoxicity is 56.4% (active). Turning to `C=CCNc1ncnc2c1ncn2C1OC(CO)C(O)C1O` (stereo not given), the cytotoxicity was 53.6% (active). Turning to `COc1ccc(N2CCN(c3ncnc4c3cnn4-c3ccc(C)cc3C)CC2)cc1`, the cytotoxicity was -12.5%. In the case of `CC(C)CC(NC(=O)COc1ccccc1)C(=O)O` (stereo not given), the cytotoxicity is 5.6%. With `Cc1cccc(-n2c(SCC(=O)Nc3ccc4c(c3)OCO4)nnc2-c2ccoc2C)c1`, the cytotoxicity was 53.6% (active). Regarding `CS(=O)(=O)N1CCN(c2nc(-c3ccccc3)cs2)CC1`, the cytotoxicity is 11.2%. For `COc1ccc(-n2nnnc2S(=O)(=O)Cc2ccc(C(=O)O)cc2)cc1`, the cytotoxicity is 2.6%.

For the compound `COc1ccc(OC)c(S(=O)(=O)Nc2cc(OC)c(Cl)cc2OC)c1`, the cytotoxicity is 6.9%. As for `COc1ccc(-n2nc(C(=O)NCC(=O)NCC3CCCO3)c3ccccc3c2=O)c(OC)c1` (stereo not given), the cytotoxicity is 0.7%.

For `Clc1ccc2nc(NC3=NCN(CCN4CCOCC4)CN3)nc(-c3ccccc3)c2c1`, the cytotoxicity was 8.5%. Regarding `CCc1ccc(OCC(=O)N(C)C)c(Br)c1`, the cytotoxicity was 7%.

Take `COc1cc(C2N(c3ccccc3)CCN2c2ccccc2)ccc1OC(C)=O`: the cytotoxicity is -13.9%. Take `COC(=O)c1ccc(CN2C(=O)NC3(CCCCC3C)C2=O)o1` (stereo not given): the cytotoxicity is 3.4%. With `Cc1ccc(NC(=O)c2ccc(OC(=O)c3ccco3)cc2)cc1` the figure was -14.7%; with `CCOc1ccc(-c2[nH]ncc2Oc2cccc(OC)c2)c(O)c1`, 58.3% (active). With `COc1cc2cc(C)c(SCC(=O)N3CCOCC3)nc2cc1OC`, the cytotoxicity was -9.8%. With `CC(=O)N1CC=C2C(C#N)=C(N)C(C#N)(C#N)[C@H](c3ccoc3)[C@H]2C1` the figure was 13.2%; with `O=C(Nc1ccccc1F)C1CCCN(S(=O)(=O)c2cccc3cccnc23)C1` (stereo not given), 7%; with `Nc1cc(N)nc(SCCOc2ccccc2F)n1`, -15.6%. Turning to `CCN(CC)c1ccc2cc(-c3nnc(-c4ccncc4)o3)c(=O)oc2c1`, the cytotoxicity is 71.1% (active). Then `CCOC(=O)CS(=O)(=O)c1nc(-c2ccccc2)cc(C(F)(F)F)n1`, with 34.5%; and `COc1ccc2c(c1OC)C(=O)N1c3ccccc3C(=O)N(c3ccccc3F)C21` (stereo not given), with 53.2% (active).

In the case of `CC[C@]1(O)CC2CN(CCc3c([nH]c4ccccc34)[C@@](C(=O)OC)(c3cc4c(cc3OC)N(C=O)[C@H]3[C@@](O)(C(=O)OC)[C@H](OC(C)=O)[C@]5(CC)C=CCN6CC[C@]43[C@@H]65)C2)C1` (stereo not given in full), the cytotoxicity is 72.5% (active). As to `CCCCOc1ccc(C(=O)NC)cc1`, the cytotoxicity is -11.7%. As to `Cc1ccc(C(C)NC(=O)c2c(C)noc2C)cc1C` (stereo not given), the cytotoxicity is -2.1%. Regarding `CCN(CC)c1ccc(NC(=O)c2cccc(C)c2OC)c(C)c1`, the cytotoxicity was 2.9%. As to `CCOC(=O)Cn1nc(-c2ccc(Cl)cc2)cc1N`, the cytotoxicity was 0.5%.

Regarding `Fc1ccc(CN2CCCCCCC2)c(F)c1`, the cytotoxicity is 4.9%. With `Nc1c(C(=O)NCCN2CCOCC2)c2nc3ccccc3nc2n1-c1ccccc1` the figure was -0.8%; with `O=C(N1CCN(c2ccccn2)CC1)N1c2ccccc2Sc2ccccc21`, 66.6% (active). Take `CCOC(=O)Nc1ccc2c(c1)N(C(=O)CN1CCN(C)CC1)c1ccccc1S2`: the cytotoxicity was 5.6%.
